{
  "source": "PubChem BioAssay AID540298",
  "about": "(Southern Research Specialized Biocontainment Screening …, 2011)",
  "note": "Results with a measured potency or affinity are listed apart. Values without a mark were called inactive. How the calls were made is not given here.",
  "data": [
    {"assay": "Vero E6 cell cytotoxicity, dose response, cytotoxicity control (AID 540298)", "conditions": "Vero E6 cells viability; series mostly up to 40 µM; viability: at the top concentration", "units": {"viability": "%"}, "values": [
      {"smiles": "Cc1ccc(N2C(=O)C(CC(=O)Nc3cccc(F)c3)N(C3CC3)C2=O)cc1", "note": "(stereo not given)", "viability": 94.6},
      {"smiles": "CCOC(=O)c1c(CN(C)C)oc2cc(CN(C)C)c(O)c(CSc3ccccc3)c12", "viability": 93},
      {"smiles": "COc1ccc(N2CCN(CCCN)CC2)cc1", "viability": 87.2},
      {"smiles": "CN(C)c1cccc2c(C=C(C#N)C#N)ccc(N(C)C)c12", "viability": 93.7},
      {"smiles": "CC(c1ccccn1)N(CCN(C)C)C(=S)Nc1cccc(F)c1", "note": "(stereo not given)", "viability": 99.1}
    ]}
  ]
}
